The record followed here is PubChem BioAssay.

A short description of assay [1]: optical density shifts of acrAB sulA E. coli – strain DRC41, OD650, 48 h, E. coli filamentation inducer project, primary screen (AID 1152).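 Note: E. coli MC1000 strain DRC41 lacking acrAB efflux pump and sulA.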 As to conditions: higher = more signal, called active from +8 up or from −8 down.
A short description of assay [2]: probe aLefty1 binding on compound microarray – biochemical, small-molecule microarray, 635/667 nm fluorescence, primary screen (AID 1153).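 Note: score merges spot fluorescence with signal-to-noise ratio from the scanned slide images.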 As to conditions: higher = more signal.
The nature of assay [3]: plasmodial surface anion channel blockers, osmotic lysis – cell-based, P. falciparum Indochina, OD700, 1 h, primary screen (AID 1154). Conditions: P. falciparum Indochina infected RBC osmotic lysis, higher = more signal, called active from +8 up or from −8 down.
Assay [4] is described as follows: plasmodial surface anion channel blockers, osmotic lysis – cell-based, P. falciparum Indochina, OD700, 2 h, primary screen (AID 1155).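 Note: lysis reports solute entry through the parasite surface anion channel PSAC.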 As to conditions: P. falciparum Indochina infected erythrocytes, higher = more signal, called active from +8 up or from −8 down.
A short description of assay [5]: changes in parasitized red cell lysis, either direction – P. falciparum Indochina, OD700, 3 h, PSAC antagonist project, primary screen (AID 1156). As to conditions: P. falciparum-infected erythrocytes, osmotic lysis, higher = more signal, called active from +8 up or from −8 down.
Assay [6] can be described thus: plasmodial surface anion channel blockers, osmotic lysis – cell-based, P. falciparum Indochina, OD700, 18 h, primary screen (AID 1157). Conditions: P. falciparum Indochina infected erythrocytes, osmotic lysis OD700, 18 h; higher = more signal, called active from +8 up or from −8 down.
Assay [7] is described as follows: S6 kinase pathway phospho-S6 level changes – cell-based, A549, cytoblot, luminescence, serum-stimulated, primary screen (AID 1158).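 Note: serum-stimulated A549 lung adenocarcinoma cells; signal is phosphorylated S6 detected by cytoblot immunostaining with HRP secondary.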 As to conditions: 5 h, higher = more signal.
The target in assay [8] is NADPH oxidase 2 (Homo sapiens) (UniProt P04839). Description: compounds shifting NOX2 Amplex Red fluorescence – cell-based, HEK293-NOX2, PMA-stimulated, NOX inhibitor project, primary screen (AID 1159). Note: test concentration not given here. As to conditions: 45 min, higher = more signal, called active from +8 up or from −8 down.
Sequence of NADPH oxidase 2 (Homo sapiens) (P04839 whole entry, looked up): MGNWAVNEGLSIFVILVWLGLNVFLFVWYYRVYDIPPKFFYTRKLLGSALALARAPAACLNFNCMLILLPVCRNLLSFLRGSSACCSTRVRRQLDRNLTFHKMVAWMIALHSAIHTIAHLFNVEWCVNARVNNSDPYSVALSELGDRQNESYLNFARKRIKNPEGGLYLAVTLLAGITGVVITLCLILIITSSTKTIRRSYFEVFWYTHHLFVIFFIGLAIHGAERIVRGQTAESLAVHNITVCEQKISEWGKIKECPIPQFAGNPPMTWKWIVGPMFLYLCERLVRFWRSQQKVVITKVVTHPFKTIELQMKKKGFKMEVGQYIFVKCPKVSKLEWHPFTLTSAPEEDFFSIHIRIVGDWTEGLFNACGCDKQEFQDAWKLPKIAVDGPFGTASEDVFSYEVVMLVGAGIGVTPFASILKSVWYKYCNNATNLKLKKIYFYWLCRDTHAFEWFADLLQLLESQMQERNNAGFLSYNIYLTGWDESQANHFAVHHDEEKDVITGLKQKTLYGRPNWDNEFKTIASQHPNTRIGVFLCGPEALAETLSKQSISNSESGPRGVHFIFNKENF
The target in assay [9] is NADPH oxidase 4 (Homo sapiens) (UniProt Q9NPH5). Description: compounds shifting NOX4 Amplex Red fluorescence – cell-based, HEK293-NOX4, tetracycline-induced, NOX inhibitor project, primary screen (AID 1160). As to conditions: HEK293-NOX4, Amplex Red H2O2 fluorescence, 45 min; higher = more signal, called active from +8 up or from −8 down.
Sequence of NADPH oxidase 4 (Homo sapiens) (Q9NPH5 whole entry, looked up): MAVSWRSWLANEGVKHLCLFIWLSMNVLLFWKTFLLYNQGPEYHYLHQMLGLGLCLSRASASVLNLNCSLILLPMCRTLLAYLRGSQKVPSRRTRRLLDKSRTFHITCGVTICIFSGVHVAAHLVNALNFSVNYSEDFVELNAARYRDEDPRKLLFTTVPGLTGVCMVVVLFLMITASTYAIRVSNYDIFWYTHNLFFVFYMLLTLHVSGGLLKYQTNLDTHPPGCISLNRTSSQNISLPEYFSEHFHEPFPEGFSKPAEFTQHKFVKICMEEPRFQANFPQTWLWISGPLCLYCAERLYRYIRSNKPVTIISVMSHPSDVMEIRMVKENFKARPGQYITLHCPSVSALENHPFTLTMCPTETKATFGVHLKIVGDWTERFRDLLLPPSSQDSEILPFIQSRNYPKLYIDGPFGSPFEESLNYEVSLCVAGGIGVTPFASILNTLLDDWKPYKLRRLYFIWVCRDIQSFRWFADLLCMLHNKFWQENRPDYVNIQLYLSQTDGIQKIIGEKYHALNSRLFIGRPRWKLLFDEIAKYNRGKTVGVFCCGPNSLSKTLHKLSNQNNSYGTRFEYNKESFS
Assay [10] concerns the target NADPH oxidase 5 (Homo sapiens) (UniProt Q96PH1). As to the kind of experiment: compounds shifting NOX5 Amplex Red fluorescence – cell-based, HEK293-NOX5, NOX inhibitor project, primary screen (AID 1161). As to conditions: HEK293-NOX5, ionomycin, 45 min, higher = more signal.

SMILES strings stand for the structures. Activity calls are given as the source filed them.

Sequence of NADPH oxidase 5 (Homo sapiens) (Q96PH1 whole entry, looked up): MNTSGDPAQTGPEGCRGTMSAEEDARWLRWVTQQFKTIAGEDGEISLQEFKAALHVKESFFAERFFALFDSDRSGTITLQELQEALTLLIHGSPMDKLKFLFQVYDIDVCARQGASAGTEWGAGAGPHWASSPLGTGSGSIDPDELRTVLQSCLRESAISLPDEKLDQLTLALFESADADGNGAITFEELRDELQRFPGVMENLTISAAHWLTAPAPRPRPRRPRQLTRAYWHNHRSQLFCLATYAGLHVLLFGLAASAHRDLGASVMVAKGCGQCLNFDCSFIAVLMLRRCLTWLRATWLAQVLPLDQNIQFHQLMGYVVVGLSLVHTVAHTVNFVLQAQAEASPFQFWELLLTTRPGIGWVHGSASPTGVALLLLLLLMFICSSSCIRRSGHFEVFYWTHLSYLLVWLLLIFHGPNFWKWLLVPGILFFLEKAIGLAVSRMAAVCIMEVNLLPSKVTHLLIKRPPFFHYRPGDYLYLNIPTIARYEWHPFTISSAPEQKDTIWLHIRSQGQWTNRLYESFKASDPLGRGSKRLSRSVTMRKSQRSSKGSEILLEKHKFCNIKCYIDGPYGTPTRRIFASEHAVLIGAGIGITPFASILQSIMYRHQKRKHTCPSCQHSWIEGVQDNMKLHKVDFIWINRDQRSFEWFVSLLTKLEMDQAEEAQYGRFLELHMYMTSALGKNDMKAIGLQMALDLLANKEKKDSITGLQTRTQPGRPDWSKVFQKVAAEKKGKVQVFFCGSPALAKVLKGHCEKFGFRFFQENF

Take `COc1ccc([Si](C)(C)[C@@H]2[C@@H](CCn3cc([C@H](O)c4ccccc4)nn3)O[C@]3(C(=O)N(Cc4cccc(N5C(=O)c6cccc7cccc5c67)c4)c4ccccc43)[C@H]2C)cc1`: the z-score is -0.603 (inactive) in assay [1]; 1.8 (inactive) in assay [3]; 0.662 (inactive) in assay [4]; 1.1 (inactive) in assay [5]; 0.794 (inactive) in assay [6]; -0.256 in [7]. For the same compound, the figures for the z-score in [8], in assay [9] and in [10] were 1.08 (inactive), 1.48 (inactive) and 2.2, respectively. Also, in assay [2], the composite z-score stood at 0.0056.

For the compound `COC(=O)[C@@]1(Cc2ccc(OC)cc2)[C@H]2c3cc(C(=O)N4CCCC4)n(Cc4cc(C)n(C)n4)c3C[C@H]2CN1C(=O)c1ccccc1`, the z-score in assay [1] is -0.703 (inactive); in assay [3], 1.46 (inactive); in assay [4], 0.279 (inactive); in [5] it was 0.63 (inactive); in [6] it was 0.494 (inactive); in assay [7], -0.458. Besides, the z-score in assay [8] was 0.755 (inactive); in assay [9] it was -0.134 (inactive); in assay [10], -2.8. Moreover, the composite z-score in assay [2] came out at 0.947.

As for `C[C@@]12COC[C@]13C=C(Br)[C@H](C2)[C@@]1(CO1)C3=O`, the z-score was -0.745 (inactive) in assay [1]; -0.526 (inactive) in assay [3]; -0.0824 (inactive) in assay [4]; -0.347 (inactive) in assay [5]; -0.161 (inactive) in assay [6]; -0.788 in [7]. Moreover, the z-score was 0.51 (inactive) in assay [8], 0.527 (inactive) in assay [9] and 0.119 in assay [10]. In assay [2], the composite z-score is -0.0003.

Regarding `CN(C)CCCCCCNC(=O)[C@@H]1C[C@@H]2C(=O)N[C@@H](CCCCN)C(=O)N2[C@@H]1c1ccc(O)cc1`, the z-score in assay [1] is 0.724 (inactive); in assay [3], 0.983 (inactive); in [4], -0.111 (inactive); in assay [5], 2.87 (inactive); in assay [6], -1.88 (inactive); in [7], 1.32. In addition, the results for the z-score in [8], in assay [9] and in assay [10] were -0.0284 (inactive), 0.901 (inactive) and 1.13, respectively. For the same compound, the composite z-score in assay [2] was 3.1.

As to `CC(C)[C@H]1NC(=O)[C@@]23C(=O)N[C@@H](Cc4ccccc4)C2[C@H](C)[C@@]2(C)O[C@H]2C3/C=C/C/C=C\CNC(=O)[C@H](Cc2ccccc2)NC1=O` (stereo not given in full), the z-score in [1] is -0.306 (inactive); in assay [3], 1.48 (inactive); in assay [4], 0.491 (inactive); in assay [5] it was 0.137 (inactive); in [6], 0.476 (inactive); in assay [7], -0.324. In addition, the figures for the z-score in [8], in assay [9] and in assay [10] were 0.155 (inactive), 1.05 (inactive) and 1.1, respectively. The same compound yielded a composite z-score in assay [2] of 0.284.

With `CC(C)CNC(=O)[C@@H]1c2ccccc2C(=O)N(C2CCCCC2)[C@H]1c1ccc(CO)cc1`, the z-score is 3.5 (inactive) in assay [1]; 1.36 (inactive) in assay [3]; 0.387 (inactive) in [4]; 0.472 (inactive) in [5]; -0.288 (inactive) in [6]; 1.24 in assay [7]. In addition, the z-score in [8] was -0.318 (inactive); in [9], 1.42 (inactive); in assay [10], 0.297. In [2], this compound displayed a composite z-score of 0.259.

As for `NC(=O)N1C(=O)C2C(C1=O)C1C=C(CCCO)C2C(C2CC2)N1Cc1cccc(OC(F)(F)F)c1` (stereo not given), the z-score in assay [1] was -0.778 (inactive); in assay [3], 1.03 (inactive); in assay [4], 0.275 (inactive); in [5], -0.351 (inactive); in [6], 0.161 (inactive); in [7], -0.898. The z-score was 0.699 (inactive) in assay [8], -0.685 (inactive) in assay [9] and -0.738 in assay [10]. Moreover, in assay [2], the composite z-score is -0.195.

For the compound `CCOC(=O)C[C@H]1[C@H](OC(=O)c2cc3ccccc3oc2=O)[C@@H](NC(=O)c2ccc3ccccc3c2)c2cc(OCCCO)ccc2N1C(=O)Cc1ccc(OC)cc1`, the z-score is -0.62 (inactive) in assay [1]; 7.22 (inactive) in [3]; 0.935 (inactive) in [4]; 0.703 (inactive) in [5]; 0.525 (inactive) in assay [6]; -0.24 in assay [7]. For the same compound, the z-score in assay [8] was 3.04 (inactive); in [9] it was 1.01 (inactive); in assay [10], 1.94. For the same compound, the composite z-score in assay [2] was -0.0479.

Take `C[C@]1(C(=O)NCC(F)(F)F)c2ccccc2C(=O)N(Cc2ccccc2)[C@H]1c1ccc(CO)cc1`: the z-score in assay [1] is 0.588 (inactive); in assay [3], 2.28 (inactive); in [4], 0.0336 (inactive); in [5], -0.201 (inactive); in [6], -0.162 (inactive); in assay [7], -0.617. Besides, the figures for the z-score in [8], in assay [9] and in [10] were -0.0434 (inactive), 0.431 (inactive) and 0.17, respectively. In addition, in [2], the composite z-score was determined as 0.382.

In the case of `[N-]=[N+]=NCc1ccccc1[C@H]1OC(c2ccc(OCCCO)cc2)=N[C@@]1(Cc1ccccc1)C(=O)NCCN1CCOCC1`, the z-score in assay [1] was 0.694 (inactive); in assay [3], 28.1 (active); in [4], 22.1 (active); in [5], 3.64 (inactive); in assay [6], 3.74 (inactive); in [7], -0.281. The z-score in assay [8] is 0.0323 (inactive); in assay [9], 1.93 (inactive); in assay [10], 1.58. In assay [2], this compound showed a composite z-score of 0.843.

Turning to `C=C(C)[C@@H]1CC=C(C(O)C2C=CC3C(=O)N(c4ccccc4)C(=O)C3N2Nc2ccc(C#N)cc2)CC1` (stereo not given in full), the z-score is -2.24 (inactive) in assay [1]; 9.15 (active) in assay [3]; 3.26 (inactive) in assay [4]; 0.625 (inactive) in assay [5]; 2.49 (inactive) in assay [6]; -0.66 in [7]. The z-score was -1.94 (inactive) in assay [8], -3.56 (inactive) in assay [9] and -2.27 in [10]. For the same compound, in assay [2], the composite z-score stood at 0.619.

As for `CN1C(=O)C2C=CC(C(O)c3ccc(F)cc3)N(NC(=O)OC(C)(C)C)C2C1=O` (stereo not given), the z-score was -1.73 (inactive) in assay [1]; -0.468 (inactive) in [3]; 0.477 (inactive) in [4]; 0.008 (inactive) in assay [5]; 0.901 (inactive) in assay [6]; -1.28 in [7]. Moreover, the z-score in assay [8] is -0.46 (inactive); in assay [9] it was -0.56 (inactive); in assay [10] it was -0.481. The compound further returned a composite z-score in assay [2] of 0.101.

On to `CCc1cccc(NC(=O)O[C@H]2[C@H](OC(=O)Nc3ccccc3)[C@H](OC(=O)Nc3ccccc3)[C@@H](OC)O[C@@H]2CO)c1`, for which the z-score is -1.42 (inactive) in [1]; 10.1 (active) in [3]; 3.34 (inactive) in assay [4]; -1.53 (inactive) in assay [5]; 1.92 (inactive) in assay [6]; 0.213 in assay [7]. Also, the z-score in assay [8] was -1.12 (inactive); in assay [9] it was -0.593 (inactive); in assay [10], -1.3. In addition, the composite z-score in [2] is 0.253.
